Screening results: PubChem BioAssay, National Center for Advancing Translational Sciences (NCATS)
Compounds with a hit are over-represented: about 2% of the library has one in this group of screens.
FUS suppressor – qHTS for Suppressors of FUS Proteinopathy: Primary screen using FUS-linked yeast assay; S. cerevisiae FUS-expressing, growth rescue, OD600, 24 h; Potency, µM (titrated, usually from 76.6 µM), usual class: activators; hit rate 0.24% among 390,000; AID 1347120, 2019;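 further: potency means the concentration at half of the fitted maximal effect; plate controls were DMSO vehicle for no effect and reference control for full effect; nearly all actives have a fitted effect of over 55% in size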
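Restored growth of FUS-toxic S. cerevisiae, read as 600 nm absorbance after 24 h at 30C in galactose medium (starting OD 0.005). Controls CP55940 and DMSO.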
Abeta rescue – qHTS for compounds that reverse cellular toxicity of Amyloid beta (A-beta) peptide in yeast: Primary Screen; yeast expressing A-beta42, growth rescue, OD600, 48 h; response scale: 0% DMSO, 100% iron-clioquinol control; Potency, µM (highest dose often 46.1 µM), most hits filed as activators; hit rate 0.063% among 410,000; AID 1347071, 2019; further: potency means the concentration at half of the fitted maximal effect; nearly all actives have a fitted effect of over 55% in size
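Yeast A-beta toxicity model in growth medium with pinned compounds, 48 h at 30 C; growth read as absorbance at 600 nm. Normalized to FeCl3/clioquinol equimolar mix (positive) and DMSO (negative).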
LDHA inh – qHTS assay for inhibitors of human lactate dehydrogenase | L-lactate dehydrogenase A chain (Homo sapiens), P00338 | purified LDHA, NADH/diaphorase-resazurin fluorescence; hits give low values | activity change, % (values are at about 110 or 230 µM) | hit rate 0.15% among 480,000 | AID 1347041, 2019; in the data active means activity change below about -30%; inconclusive means mostly about -25% to -30%;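 further: plate controls were DMSO wells for no effect and wells without enzyme for full effect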
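Remaining NADH was detected by diaphorase (0.133 mg/mL) converting 37 µM resazurin to fluorescent resorufin, read at 0 and 20 minutes. The preceding 5-minute room-temperature reaction used 2 nM LDHA, 0.2 mM sodium pyruvate and 0.06 mM NADH at pH 7.4.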
aSyn rescue – qHTS of alpha-syn Inhibitors | Yeast expressing alpha-synuclein, growth rescue, BacTiter-Glo, 24 h | hit rate 0.14% among 370,000 | AID 652106, 2013 | Potency, µM (highest dose often 46.1 µM), for the others: at the top dose growth rescue (activation), hits mostly activators; further: potency means the concentration at half of the fitted maximal effect; % of control where 0% means no effect; nearly all actives have a fitted effect of over 65% in size
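Readout is rescue of growth in alpha-synuclein-expressing yeast, so inhibitors of toxicity appear as activators. Growth after 24 hr at 30 deg C in galactose medium is quantified by luminescence.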
mIDH1 inhibitor – qHTS for Inhibitors of mutant isocitrate dehydrogenase 1 (IDH1): qHTS. Isocitrate dehydrogenase [NADP] cytoplasmic (Homo sapiens), O75874. IDH1-R132H enzyme, NADPH consumption, diaphorase/resazurin fluorescence. Potency, µM (highest dose often 76.6 µM), for the others: at the highest dose activity change, negative = inhibition, actives largely listed as inhibitors. hit rate 0.093% among 390,000. AID 602179, 2012; further: potency means the concentration at half of the fitted maximal effect; on the % scale 0 is the no-effect control and ±100 the full control effect; nearly all actives have a fitted effect of over 65% in size
Target sequence (O75874 whole entry R132H, stated change not applied): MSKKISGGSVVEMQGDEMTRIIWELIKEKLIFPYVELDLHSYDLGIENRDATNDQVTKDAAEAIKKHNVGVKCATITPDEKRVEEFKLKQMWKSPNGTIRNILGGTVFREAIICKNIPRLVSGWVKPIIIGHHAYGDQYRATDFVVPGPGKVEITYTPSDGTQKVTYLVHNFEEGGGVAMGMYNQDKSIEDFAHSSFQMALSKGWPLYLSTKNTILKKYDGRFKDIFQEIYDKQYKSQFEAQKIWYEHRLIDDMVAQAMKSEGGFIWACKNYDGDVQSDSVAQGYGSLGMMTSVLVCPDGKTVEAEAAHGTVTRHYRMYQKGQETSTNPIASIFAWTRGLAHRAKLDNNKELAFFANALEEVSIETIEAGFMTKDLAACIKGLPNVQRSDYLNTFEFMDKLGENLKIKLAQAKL
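IDH1-R132H (0.5 ug/mL) preincubated 30 min with compound, then NADPH (0.016 mM) and alpha-KG (2 mM) added; 80 min at RT, pH 7.5. Remaining NADPH coupled via diaphorase/resazurin to fluorescence (540/590 nm); concentration-response curves normalized to no-enzyme control.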
TDP43 rescue – qHTS of TDP-43 Inhibitors | hit rate 1.8% among 410,000 | TDP-43 expressing yeast growth rescue, BacTiter-Glo, 24 h | Potency, µM (titrated, usually from 46.1 µM), inactives show at the highest dose growth rescue (activation), most hits filed as activators; further: potency means the concentration at half of the fitted maximal effect; % of control where 0% means no effect; nearly all actives have a fitted effect of over 50% in size
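Readout is BacTiter-Glo luminescence of cell growth, so inhibitors register as activators. TDP-43-expressing yeast at OD600=0.02 in galactose medium, after raffinose pregrowth to mid-log, were incubated with compound for 24 hr at 30 deg C.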
Numbers without * were called inactive; [ ] = remark or other dose. Unless noted, the call rests on the fitted dose curve; in most records, active means well fitted curve in the direction sought with a large enough effect; inconclusive means small, poorly fitted or top-dose-only effect, or another doubt; inactive means no such curve, though single readings can be large; an effect the other way counts as inactive or inconclusive.

`Cc1n[nH]c(=S)n(/N=C/c2cccs2)c1=O` gave FUS suppressor inactive, Abeta rescue inactive, LDHA inh -31*, aSyn rescue -5%, mIDH1 inhibitor 11% and TDP43 rescue -23%.
Screening CCOc1ccc(-c2nnc3ccc(SC(C)C)nn23)cc1 returned FUS suppressor inactive, Abeta rescue inactive, LDHA inh 0, aSyn rescue -7%, mIDH1 inhibitor 11% and TDP43 rescue 16µM*.
For COc1ccc(/C=C2\Cc3ccccc3C2=O)cc1OC the results were FUS suppressor inactive, Abeta rescue inactive, LDHA inh -12, aSyn rescue 16%, mIDH1 inhibitor -1% and TDP43 rescue 14%.
For Cc1ccc(S(=O)(=O)OCCCCOS(=O)(=O)c2ccc(C)cc2)cc1 the results were LDHA inh -10.
Screening O=C(O)CN1C(=O)/C(=C\c2cccc(OCc3ccccc3F)c2)SC1=S returned FUS suppressor inactive, Abeta rescue 8.9µM*, LDHA inh inconclusive, aSyn rescue -20%, mIDH1 inhibitor 3% and TDP43 rescue 11%.
For O=C(c1cc(F)cc(F)c1)N(Cc1ccco1)C1CC1 the results were LDHA inh 0.
CC(=O)Nc1ccc(NCN2C(=O)C3C4CCC(C4)C3C2=O)cc1 (configuration not stated) was read as FUS suppressor inactive, Abeta rescue inactive, LDHA inh 2, aSyn rescue 4%, mIDH1 inhibitor 1% and TDP43 rescue 25µM*.
`COc1cn(-c2ccccc2)nc1C(=O)OC(C)C(=O)NC1CCCC1` (configuration not stated) gave LDHA inh 14.
`Cc1cc(C(=O)CN2C(=O)c3ccccc3S2(=O)=O)c(C)n1-c1ccccc1` gave FUS suppressor inconclusive, Abeta rescue inactive, LDHA inh -5, aSyn rescue 21%, mIDH1 inhibitor -4% and TDP43 rescue inconclusive.
Screening Clc1cccc(N2CCN(c3c4c(nc5nncn35)CCC4)CC2)c1 returned FUS suppressor inactive, Abeta rescue inactive, LDHA inh -8 and TDP43 rescue 18µM*.
Screening CN(C)S(=O)(=O)Oc1ccsc1C(=O)Nc1ccc(Cl)c(Cl)c1 returned FUS suppressor inactive, Abeta rescue inactive, LDHA inh -3, aSyn rescue -3%, mIDH1 inhibitor 7% and TDP43 rescue 22µM*.
`COc1ccc(-c2csc3ncnc(N4CCN(c5ccccc5[N+](=O)[O-])CC4)c23)cc1` gave Abeta rescue inactive, LDHA inh -1, aSyn rescue 16%, mIDH1 inhibitor 8% and TDP43 rescue 0%.
`CC(C)Oc1ccc(C(=O)OCC(=O)NC(=O)NC2CCCC2)cc1` gave FUS suppressor inactive, Abeta rescue inconclusive, LDHA inh 0, aSyn rescue 17%, mIDH1 inhibitor -4% and TDP43 rescue 20µM*.
`Cc1cccc2c(C(=O)O)cc(-c3ccc(Cl)s3)nc12` gave LDHA inh 3.
CCOC(=O)c1sc2ncnc(NCc3ccco3)c2c1C was read as FUS suppressor inactive, Abeta rescue inconclusive, LDHA inh -1, aSyn rescue 3%, mIDH1 inhibitor 13% and TDP43 rescue 20µM*.
`S=C(NCc1ccccc1)NN=C(Cc1ccccc1)Cc1ccccc1` gave LDHA inh 2.
CC(C)(O)c1cc2ccc(C#Cc3ccsc3)cc2c(=O)o1 was read as FUS suppressor inactive, Abeta rescue inactive, LDHA inh -7, aSyn rescue 1%, mIDH1 inhibitor 17% and TDP43 rescue 25µM*.
Screening COc1ccc(NC(=O)c2cc(-c3ccc(F)cc3OC(C)C)n[nH]2)c(OC)c1 returned FUS suppressor inactive, Abeta rescue inactive, LDHA inh 2, aSyn rescue -19% and TDP43 rescue 25µM*.
`CCCCN(C)Cc1c(C)[nH]c2ccc(Br)cc2c1=O` gave LDHA inh 4.
CC(=O)N1CCc2c(sc3c2c(=O)n(-c2ccccc2)c(=O)n3Cc2ccccc2Cl)C1 was read as Abeta rescue inactive, LDHA inh -4, aSyn rescue 0%, mIDH1 inhibitor inconclusive and TDP43 rescue 9%.
Screening Clc1cccc(Nc2nc(-c3cccnc3)cs2)c1 returned FUS suppressor inactive, Abeta rescue inactive, LDHA inh -3, aSyn rescue 0%, mIDH1 inhibitor 18% and TDP43 rescue inconclusive.
Cc1ccc(/C(N)=N/OC(=O)C23CC4CC(CC(C4)C2)C3)cc1 was read as FUS suppressor inactive, Abeta rescue inactive, LDHA inh -8, aSyn rescue 5%, mIDH1 inhibitor 1% and TDP43 rescue 2µM*.
Screening Cn1c(SCc2c(Cl)cccc2Cl)nnc1-c1cccs1 returned FUS suppressor inactive, Abeta rescue inactive, LDHA inh 0, aSyn rescue 12%, mIDH1 inhibitor 12% and TDP43 rescue 18µM*.
Screening O=C(c1cccc(N2CCCC2=O)c1)N1CCN(c2ccccc2)CC1 returned FUS suppressor inactive, Abeta rescue inactive, LDHA inh -3, aSyn rescue -4%, mIDH1 inhibitor 6% and TDP43 rescue 9%.
Screening COc1ccc(-c2csc(CCn3nc(C)cc3C)n2)cc1 returned FUS suppressor inactive, Abeta rescue inactive, LDHA inh -9, aSyn rescue -7%, mIDH1 inhibitor 24% and TDP43 rescue 18µM*.
For N#Cc1ccccc1CNc1ccc(Cl)cc1F the results were LDHA inh -1.
`Cc1ccc(Nc2nc(CSc3nnnn3C)cs2)cc1` gave FUS suppressor inactive, Abeta rescue inactive, LDHA inh -7, aSyn rescue 0%, mIDH1 inhibitor 2% and TDP43 rescue inconclusive.
